The compounds below were run on PRKAA2. Settings: read-out: apparent Kd; compound concentrations:100 nM and 1000 nM (sheet 'Samples'); n = 1.
Set-up: species or system human, MV4-11 + K-562 + COLO205 + SK-N-BE2 + OVCAR-8
For `NCCNS(=O)(=O)c1ccc(-c2ccnc3[nH]ccc23)cc1` [GSK977617A], the potency estimated from few doses was 721 nM.
`O=C1NC(=O)C(N2CCc3ccccc32)=C1c1ccccc1Cl` [SB-373598] was tested, and the potency estimated from few doses was 694 nM.
Compound `Cl.Cl.NCC(C(=O)Nc1cc(Br)c(-c2ccnc3[nH]ccc23)s1)c1ccccc1.NCC(C(=O)Nc1cc(Br)c(-c2ccnc3[nH]ccc23)s1)c1ccccc1` (stereo not drawn) [GSK1269851A] has a potency estimated from few doses of 1130 nM.
Compound `CC(C)N1CCC(n2cnc(-c3ccc(F)cc3)c2-c2ccnc(N)n2)CC1` [SB-223132] has a potency estimated from few doses of 1290 nM.
`CNC(=O)c1ccccc1Nc1nc(Nc2ccc(N3CCOCC3)cc2)ncc1Cl.Cl` [GSK1576028A] showed a potency estimated from few doses of 688 nM.
`CN1C[C@@H]2Cn3c(c(C4=C(c5cn(C)c6ccccc56)C(=O)NC4=O)c4ccccc43)C[C@H]2C1.Cl` [RO0320234-001] was tested, and the potency estimated from few doses was 448 nM.
Work on `Cc1ccc2c(-c3ccncc3)c(-c3ccc(F)cc3)nn2c1.Cl` [GW461484A] yielded a potency estimated from few doses of 1840 nM.

Each compound was assayed on PRKACA. Settings: read-out: apparent Kd; compound concentrations:100 nM and 1000 nM (sheet 'Samples'); n = 1.
Set-up: species or system human, MV4-11 + K-562 + COLO205 + SK-N-BE2 + OVCAR-8
`NCCNS(=O)(=O)c1ccc(-c2ccnc3[nH]ccc23)cc1` [GSK977617A] gave a potency estimated from few doses of 361 nM.
In the case of `CC(C)N1CCC(n2cnc(-c3ccc(F)cc3)c2-c2ccnc(N)n2)CC1` [SB-223132], the potency estimated from few doses is reported as 1710 nM.
Compound `CCn1c(-c2nonc2N)nc2c(C#CC(C)(C)O)nc(OCCN)cc21.CCn1c(-c2nonc2N)nc2c(C#CC(C)(C)O)nc(OCCN)cc21.Cl.Cl` [GSK902056A] has a potency estimated from few doses of 1200 nM.
In the case of `Cc1ccc2c(-c3ccncc3)c(-c3ccc(F)cc3)nn2c1.Cl` [GW461484A], the potency estimated from few doses is reported as 1900 nM.

What follows are compounds tested on PRKACB. Settings: read-out: apparent Kd; compound concentrations:100 nM and 1000 nM (sheet 'Samples'); n = 1.
Set-up: species or system human, MV4-11 + K-562 + COLO205 + SK-N-BE2 + OVCAR-8
`NCCNS(=O)(=O)c1ccc(-c2ccnc3[nH]ccc23)cc1` [GSK977617A] gave a potency estimated from few doses of 571 nM.
`O=C1NC(=O)C(N2CCc3ccccc32)=C1c1ccccc1Cl` [SB-373598] showed a potency estimated from few doses of 1480 nM.
`Cl.Cl.NCC(C(=O)Nc1cc(Br)c(-c2ccnc3[nH]ccc23)s1)c1ccccc1.NCC(C(=O)Nc1cc(Br)c(-c2ccnc3[nH]ccc23)s1)c1ccccc1` (stereo not drawn) [GSK1269851A] showed a potency estimated from few doses of 1920 nM.
`CCn1c(-c2nonc2N)nc2c(C#CC(C)(C)O)nc(OCCN)cc21.CCn1c(-c2nonc2N)nc2c(C#CC(C)(C)O)nc(OCCN)cc21.Cl.Cl` [GSK902056A] was tested, and the potency estimated from few doses was 1000 nM.

Source: article PMC11062922 (Nature Chemical Biology, 2023)
